# Records with an inconclusive call do not appear. Values without a mark were called inactive. Calls come from the whole dose curve; as a rule, active = well fitted activation curve with a large enough effect; inconclusive = small, poorly fitted or top-dose-only effect; inactive = flat fitted curve, though single readings scatter.
# Assay: qHTS for Activators of Parkin Expression: LOPAC Validation Assay (NLuc Reporter) (AID 720572;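 note: 0% = DMSO and 100% = positive control compound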)
# Settings: Parkin promoter NanoLuc reporter cells, luminescence, percent of positive control, DMSO as zero; series mostly up to 46.1 µM; activation: at the top concentration
# Excerpt: Parkin is an E3 ubiquitin ligase localized in the cytosol of cells expressed in many tissues, including brain, skeletal muscle, heart and liver tissues. One hour after stress induction by mitochondrial uncouplers (which mimic mitochondria damage by decreasing the mitochondrial inner membrane electrochemical gradient that is used to produce ATP), Parkin translocates from the cytosol to mitochondria in many cultured cell types, including neurons and HeLa cells. Administration of other mitochondrial poisons, such as Paraquat and azide in cells lacking mitochondrial DNA (mtDNA), induces Parkin translocation to mitochondria. […] It was proposed that Parkin (together with Pink1) mediates a mitochondrial quality control pathway to maintain organelle population fidelity by removing damaged mitochondria. Understanding the normal physiologic role of Parkin (and Pink1) may uncover novel treatment strategies for sporadic Parkinson's disease patients with mutation in these genes.
# A cell based qHTS in 1536 well format was developed assess modulation of Parkin expression using a neuronal cell line that stably expresses a stably expresses a luminescent coincidence reporter (FLuc and NLuc reporters) behind the Parkin promoter. The LOPAC library is used to validate the assay for quantitative high-throughput screening. The data herein reports the signal from the NLuc reporter. An increase in this signal = activation of Parkin expression. For this assay , a positive control normalized signal increase corresponding to a high quality qHTS curve class in both luminescent channels is the desired outcome for this assay.
# NIH Chemical Genomics Center [NCGC]
# NIH Molecular Libraries Probe Centers Network [MLPCN]
# Assay Submitter (PI): Richard Youle, National Institute of Neurological Disorders and Strokes (NINDS), NIH
# [1] Narendra, D., et al., Parkin is recruited selectively to impaired mitochondria and promotes their autophagy. J Cell Biol, 2008. 183(5): p.
# [2] Suen, D.F., et al., Parkin overexpression selects against a deleterious mtDNA mutation in heteroplasmic cybrid cells. Proc Natl Acad Sci U S A, 2010. […] 11835-40.
# [3] Cheng K, Inglese J. A coincedence reporter-gene system for high-throughput screening. Nat Methods. 2012: 9(10);937
# Five microliters (1,500 cells/well) of the Parkin coincidence reporter cells were seeded to 1536 well assay plates (Greiner Catalog # 789173-F) and incubated at 37 C, 5% CO2 for 24 hours. Compounds (23 nL) were pinned using the Kalypsys robotic system equipped with 1536 pin head adaptor in 7-point dose response. The assay plates were incubated for additional 24 hr at 37 C, 5% CO2 followed by a volume reduction in each well to 2 uL using an automated plate washer/aspirator. Following the volume reduction,2 uL of FLuc detection reagent and plates were incubated for 10 minutes at room temperature. The FLuc luminescence signal was obtained using the PerkinElmer ViewLux plate imager and then 2 uL of NanoLuc detection reagent was added to the plates. After another 10 minute incubation, NanoLuc signal was obtained using the PerkinElmer ViewLux plate imager as before. Data from each channel was normalized to DMSO (neutral control) and the positive control compounds (100%).
row,SMILES,activation [%]
1,C[N+](C)(C)CCO,1.68
2,COc1ccccc1N1CCN(CCN2C(=O)CC3(CCCC3)CC2=O)CC1,-2.66
3,Cn1cnc2c(NCc3ccccc3)nc(NCCO)nc21,0.367
4,NC(N)=NCCCCN=C(N)N,2.04
5,Brc1ccc([C@H]2CN3CCSC3=N2)cc1,3.71
6,N[C@@H](Cn1ccc(=O)c(O)c1)C(=O)O,-1.89
7,Nc1ncnc2n[nH]c(Nc3ccc(F)cc3)c12,10.7
8,COc1cccc2c1[C@@H]1CN(CCCCn3c(=O)[nH]c4c(sc5ncc(-c6ccccc6)nc54)c3=O)C[C@@H]1CO2,2.02
9,Clc1ccc2c(c1)N=C(N1CCNCC1)c1ccccc1N2,-1.38
10,O=C1NC(c2cccc([N+](=O)[O-])c2)=CCN1c1ccccc1O,-2.6
11,COC(=O)C1=CO[C@@H](O)[C@@H]2C(CO)=CC[C@H]12,13.3
12,O=[N+]([O-])c1ccc(-c2nc(-c3ccc(F)cc3)c(-c3ccncc3)[nH]2)cc1,23.1
13,Cc1nn(-c2ccccc2)c(C)c1/C=N/N1CCN(Cc2ccccc2)CC1,-7.76
14,O=C1NC(=O)/C(=C/c2ccc3c(c2)OC(F)(F)O3)S1,-6.21
15,CC(C)N(CCC(=O)c1ccc2ccccc2c1)Cc1ccccc1,-29.8
